Source: PubChem BioAssay
Most compounds without a hit are left out; they make up all but 19% or so of the library.
SARS PLpro yeast: blocks SARS-CoV papain-like protease in a yeast assay. S. cerevisiae expressing SARS-CoV PLpro, growth rescue. Potency, µM (top dose mostly 32.9 µM), usual class: activators. actives 0.19% (n = 330,000). AID 485353; calls by dose curve; also: nearly all actives have a fitted effect of over 55% in size
AMA1-RON2 inh: AMA1-RON2 (P. falciparum) interaction inhibition; actives 0.2% (n = 360,000); Potency, µM (titrated, usually from 58.2 µM), most hits filed as inhibitors; AlphaScreen AMA1-biotinylated RON2 peptide binding; AID 720542; also: nearly all actives have a fitted effect of over 45% in size
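AMA1 (3D7) with his tag at 25 nM final met compounds first, then biotinylated RON2 peptide at 25 nM; detection used donor plus acceptor beads, 10 µg/mL apiece, read by AlphaScreen after 30 min at room temperature.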
Shiga inhibitor: inhibitors of Shiga toxin in Vero cells; Vero cells, Shiga toxin protein synthesis inhibition reporter; inhibition, % at 38.7 µM; actives 9.2% (n = 290,000); AID 2315; in the data active = inhibition mostly above about 28%, no sharp cut-off; inactive = mostly below about 43%
Pf growth 48h: inhibits P. falciparum growth in the first generation, 48 h. P. falciparum luciferase growth in erythrocytes, 48 h. Potency, µM (highest dose often 28.7 µM), most hits filed as inhibitors. actives 5.9% (n = 310,000)
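First compound was added to culture medium, then infected red cells at 0.1% parasitemia and 2% hematocrit (final). After incubation at 37 C under 5% CO2, luciferase detection reagent was dispensed and light output recorded.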
Pf growth 96h: P. falciparum growth inhibition at 96 hour, primary screen for plastid delayed-death inhibitors; AID 504834; Potency, µM (titrated, usually from 28.7 µM), usual class: inhibitors; P. falciparum luciferase reporter growth, 96 h; actives 6.9% (n = 320,000)
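Plates of compound plus infected erythrocytes (2% hematocrit, 0.05% parasitemia final) incubate 96 hours, 37 C, 5% CO2. Detection reagent added; reduced luminescence from the parasites' luciferase reporter flags inhibition.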
Cycloheximide cs: counter-screen hit for Shiga toxin inhibitors, cycloheximide | cell reporter, cycloheximide protein synthesis inhibition counterscreen | actives 12% (n = 300,000) | AID 2314 | max response, %; in the data active = max response mostly above about 13%, no sharp cut-off; inactive = mostly below about 14%; also: read at 38.3 µM for the half of the compounds with a filed dose
Large screens that a line does not name were inactive. Unless noted, calls follow the shape of the dose curve; as a rule, active = well fitted curve in the direction sought with a large enough effect; inconclusive = small, poorly fitted or top-dose-only effect, or another doubt; inactive = no such curve, though single readings can be large; an effect the other way counts as inactive or inconclusive.

Cc1ccc(C2=NN(CC(=O)O)C(=O)CC2)cc1	none (no result: Pf growth 48h)
Cn1cnnc1SCC(=O)Nc1ncc([N+](=O)[O-])s1	none (no result: Shiga inhibitor, Pf growth 48h, Pf growth 96h, Cycloheximide cs)
CC(C)CC(=O)NC(=S)Nc1ccc(Cl)cn1	Shiga inhibitor 119, Cycloheximide cs 34
Cn1cc(CC(=O)NCc2ccc(F)cc2)c2ccccc21	Cycloheximide cs 12
CCN1CCCC1CNC(=O)c1ccc2c(c1)N(Cc1ccccc1F)C(=O)c1ccccc1S2(=O)=O (configuration not stated)	Pf growth 48h 9.28µM
O=C(Nc1ccc(NC(=O)c2ccco2)cc1)c1ccco1	Pf growth 96h inconclusive
COc1cc(C)ccc1OCc1cc(C(=O)N2CCC(c3ccc(F)cc3)C2)no1 (configuration not stated)	Shiga inhibitor 113, Cycloheximide cs 58
CCOCCCn1c(=NC(C)=O)c(C#N)cc2c(=O)n3ccccc3nc21	none
COc1ccc(NC(=O)c2cc(-c3cc(OC)c(OC)c(OC)c3)nc3ccccc23)cc1OC	Pf growth 48h 13µM, Pf growth 96h inconclusive
CCCNC(=O)c1ccccc1NC(=O)C1COc2ccccc2O1 (configuration not stated)	Pf growth 48h inconclusive, Pf growth 96h inconclusive
C=C(C)CN(CC)C(=O)CSc1ccc(S(=O)(=O)N2CCN(Cc3ccccc3)CC2)cn1	Pf growth 48h inconclusive, Pf growth 96h 8.3µM (no result: Shiga inhibitor, Cycloheximide cs)
O=[N+]([O-])c1cc2c(cc1/C=N/NS(=O)(=O)c1ccc(Br)cc1)OCO2	Pf growth 96h inconclusive
COc1ccc(S(=O)(=O)N2CCCCCC2)cc1NC(=O)c1ccccc1	Pf growth 96h inconclusive
CCOc1cccc(/C=N/Nc2nc(N3CCCC3)nc(N3CCCC3)n2)c1O	Pf growth 48h 0.83µM
COc1ccc(NC(=O)CSc2nc(N)c(C(=O)Nc3ccc(N(C)C)cc3)s2)cc1	Shiga inhibitor 123.5 (no result: Pf growth 96h)
CCCCCCn1nc(C(=O)OCC(=O)NC2CCS(=O)(=O)C2)c2ccccc2c1=O (configuration not stated)	none
CC(CCc1ccccc1)NC(=O)C(=O)Nc1ccccc1 (configuration not stated)	Shiga inhibitor 99.8, Cycloheximide cs 55.6
O=[N+]([O-])c1ccc(O)c(C=NNc2ccc(S(=O)(=O)O)cc2)c1	none (no result: SARS PLpro yeast, Shiga inhibitor, Pf growth 48h, Pf growth 96h, Cycloheximide cs)
COc1cc(/C=C/c2ccc3cccc(OC)c3n2)c(OC(C)=O)c([N+](=O)[O-])c1	Pf growth 96h inconclusive (no result: Pf growth 48h)
COc1ccc(C2=NN(C(=O)/C=C/c3ccccc3)C(c3ccccc3)C2)c(OC(C)=O)c1 (configuration not stated)	Pf growth 48h 13µM, Pf growth 96h inconclusive
Cc1ccc(Cl)cc1NC(=O)COC(=O)c1ccccc1O	none
CN(C)c1ccc2c(-c3ccccc3)c3ccc(=[N+](C)C)cc-3oc2c1	none (no result: SARS PLpro yeast, AMA1-RON2 inh, Pf growth 48h, Pf growth 96h)
C=Cc1c(C)c2cc3nc(cc4[nH]c(cc5nc(cc1[nH]2)C(C)=C5CCC(=O)O)c(CCC(=O)OC)c4C)[C@@]1(C)C3=CC=C(C(=O)OC)[C@H]1C(=O)OC (tested in a mixture with another compound)	Pf growth 48h 3.79µM, Pf growth 96h 3.38µM (no result: SARS PLpro yeast, AMA1-RON2 inh, Shiga inhibitor, Cycloheximide cs)
COc1ccc2nc(NC(=O)CN(c3ccc(C)cc3)S(=O)(=O)c3c(C)nn(C)c3C)sc2c1	Pf growth 48h 12µM, Pf growth 96h 2.6µM
O=C(Cc1ccc(Cl)cc1)Nc1ccc2oc(-c3ccncc3)nc2c1	none
Cc1ccc(NC(=O)CC(NC(=O)c2ccccc2Cl)c2ccccc2)nc1 (configuration not stated)	none (no result: Shiga inhibitor, Cycloheximide cs)
CC(=O)NC(=S)Nc1ccc(N2CCOCC2)c(S(=O)(=O)Nc2cc(Cl)ccc2Cl)c1	none
C[C@@H]1CN(CCCn2c3ccccc3c3ccccc32)C[C@H](C)N1	Pf growth 48h 8.49µM, Pf growth 96h 5.36µM (no result: AMA1-RON2 inh)
CCCc1nnc(NC(=O)c2c(O)c3c([nH]c2=O)CCCC3)s1	none
O=C1C(=O)N(CCc2c[nH]c3ccccc23)C(c2cccnc2)/C1=C(/O)c1ccccc1 (configuration not stated)	none (no result: AMA1-RON2 inh)
CCOC(=O)c1c(-c2ccc(OC)cc2)oc2c1C(OC(C)=O)CCC2 (configuration not stated)	none (no result: SARS PLpro yeast, Shiga inhibitor, Pf growth 48h, Pf growth 96h, Cycloheximide cs)
O=C(CCSCCC(=O)NN=Cc1ccccc1)NN=Cc1ccccc1	none (no result: SARS PLpro yeast, Shiga inhibitor, Pf growth 48h, Pf growth 96h, Cycloheximide cs)
O=C(Nc1ccccc1Cl)OCc1cncs1	Cycloheximide cs 17
COc1ccc(Nc2oc(-c3ccccc3F)nc2C#N)cc1	Shiga inhibitor 47.2, Cycloheximide cs 33.6
Cc1ccc(O)c(-c2cc(C(=O)Nc3cccnc3)[nH]n2)c1	Shiga inhibitor 79.8, Pf growth 48h 3.7µM, Pf growth 96h 2.94µM, Cycloheximide cs 31.1
COc1ccc(/C=C2\SC(=S)N(CCCC(=O)Nc3ccccc3C(=O)O)C2=O)cc1OC	Pf growth 48h inconclusive
Cc1cc(C)c(-c2nc3ccccc3s2)[nH]1	Shiga inhibitor 96, Cycloheximide cs 32
Cc1ccc(Cl)cc1NC(=O)c1cc2ccccc2cc1O	Pf growth 48h 0.93µM, Pf growth 96h 0.29µM
O=C(NCc1ccccn1)c1cc(-c2ccc(Cl)cc2)nc2ccccc12	Shiga inhibitor 33.1, Pf growth 48h inconclusive, Pf growth 96h inconclusive
O=[N+]([O-])c1ccc(O)c(/C=N/Nc2ncnc3c2cnn3-c2ccccc2)c1	Pf growth 48h 1.17µM, Pf growth 96h 0.522µM
COc1ccc(CN2CN(S(=O)(=O)c3cccs3)c3nc4ccccc4nc32)cc1	Shiga inhibitor 80, Pf growth 48h inconclusive, Pf growth 96h inconclusive, Cycloheximide cs 48
CCCC(=O)Nc1nc2ccc(C(=O)OCC)cc2s1	Shiga inhibitor 73.5, Pf growth 96h inconclusive, Cycloheximide cs 26.1
Cc1cc(/C=C(\C#N)C(=O)Nc2ccccc2)c(C)n1-c1ccc(C(=O)O)cc1	Pf growth 96h inconclusive
COc1ccc(NC(=O)C2CCCN(C(=O)Nc3cccc(OC)c3)C2)cc1 (configuration not stated)	Pf growth 96h inconclusive
CCOc1ccccc1NC(=O)Nc1cccc(NC(C)=O)c1	Pf growth 96h inconclusive
C/C(=N\NC(=O)c1c(Br)c(C)nn1C)c1ccc(NC(=O)c2ccoc2C)cc1	Shiga inhibitor 39.7, Cycloheximide cs 43.6
O=C(NCCSCc1c(F)cccc1Cl)Nc1ccccc1	Shiga inhibitor 75, Pf growth 48h inconclusive, Pf growth 96h inconclusive, Cycloheximide cs 32
Cc1ccc(N=C2SC(C(=O)O)CC(=O)N2C)cc1C (configuration not stated)	Pf growth 96h 12µM
CC(=O)c1ccc(OC(=O)/C=C/c2ccccc2)cc1	Pf growth 96h 10µM
CCCS(=O)(=O)NC(=O)C1(C)CCN(C(=O)c2cc(C)n(C(C)(C)C)n2)C1 (configuration not stated)	none (no result: SARS PLpro yeast, Shiga inhibitor, Pf growth 48h, Pf growth 96h, Cycloheximide cs)
CN(C)c1ccc(/C=N/n2cnn(Cc3ccccc3Cl)c2=S)cc1	Shiga inhibitor 97, Cycloheximide cs 38
COc1cc(CN(C(C)=O)c2ccccc2C(=O)O)ccc1[N+](=O)[O-]	none (no result: SARS PLpro yeast, Shiga inhibitor, Pf growth 48h, Pf growth 96h, Cycloheximide cs)
CC(O)CNC(=O)Cc1cc(=O)[nH]c(=O)[nH]1 (configuration not stated)	none
